# Of roughly 21,000 targets only a part is listed; those with the largest changes were picked by preference.
# Compound: CC1Cc2ccccc2N1C(=O)C1CCCN(C1)C(=O)CCl (mixture of isomers) [TRIM25 ligand 11 (diastereomer mixture)]
# Assay: probe-labelled cysteine peptide fold change vs DMSO (competition) (log2 fold change); higher = less target engagement (more negative = stronger competition)
# Conditions: THP-1, incubation time: 4 h
# 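Also: competitive chemoproteomic profiling in live THP-1 cells with an iodoacetamide desthiobiotin (IA-DTB) probe, comparing probe-labelled peptide intensities in compound-treated cells against DMSO-treated controls.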
# UniProt O75563, sequence (O75563 whole entry, looked up): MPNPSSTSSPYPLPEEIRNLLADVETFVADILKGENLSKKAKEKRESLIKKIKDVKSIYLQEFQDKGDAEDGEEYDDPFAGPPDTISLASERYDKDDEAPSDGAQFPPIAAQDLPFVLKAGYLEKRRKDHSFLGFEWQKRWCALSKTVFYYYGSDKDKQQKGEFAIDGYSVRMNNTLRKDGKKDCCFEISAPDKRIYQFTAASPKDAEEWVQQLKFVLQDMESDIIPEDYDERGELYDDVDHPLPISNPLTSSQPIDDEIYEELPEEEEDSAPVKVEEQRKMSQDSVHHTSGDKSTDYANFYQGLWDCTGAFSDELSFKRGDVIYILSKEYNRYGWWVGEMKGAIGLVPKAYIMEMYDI
# UniProt Q99590, sequence (Q99590 whole entry, looked up): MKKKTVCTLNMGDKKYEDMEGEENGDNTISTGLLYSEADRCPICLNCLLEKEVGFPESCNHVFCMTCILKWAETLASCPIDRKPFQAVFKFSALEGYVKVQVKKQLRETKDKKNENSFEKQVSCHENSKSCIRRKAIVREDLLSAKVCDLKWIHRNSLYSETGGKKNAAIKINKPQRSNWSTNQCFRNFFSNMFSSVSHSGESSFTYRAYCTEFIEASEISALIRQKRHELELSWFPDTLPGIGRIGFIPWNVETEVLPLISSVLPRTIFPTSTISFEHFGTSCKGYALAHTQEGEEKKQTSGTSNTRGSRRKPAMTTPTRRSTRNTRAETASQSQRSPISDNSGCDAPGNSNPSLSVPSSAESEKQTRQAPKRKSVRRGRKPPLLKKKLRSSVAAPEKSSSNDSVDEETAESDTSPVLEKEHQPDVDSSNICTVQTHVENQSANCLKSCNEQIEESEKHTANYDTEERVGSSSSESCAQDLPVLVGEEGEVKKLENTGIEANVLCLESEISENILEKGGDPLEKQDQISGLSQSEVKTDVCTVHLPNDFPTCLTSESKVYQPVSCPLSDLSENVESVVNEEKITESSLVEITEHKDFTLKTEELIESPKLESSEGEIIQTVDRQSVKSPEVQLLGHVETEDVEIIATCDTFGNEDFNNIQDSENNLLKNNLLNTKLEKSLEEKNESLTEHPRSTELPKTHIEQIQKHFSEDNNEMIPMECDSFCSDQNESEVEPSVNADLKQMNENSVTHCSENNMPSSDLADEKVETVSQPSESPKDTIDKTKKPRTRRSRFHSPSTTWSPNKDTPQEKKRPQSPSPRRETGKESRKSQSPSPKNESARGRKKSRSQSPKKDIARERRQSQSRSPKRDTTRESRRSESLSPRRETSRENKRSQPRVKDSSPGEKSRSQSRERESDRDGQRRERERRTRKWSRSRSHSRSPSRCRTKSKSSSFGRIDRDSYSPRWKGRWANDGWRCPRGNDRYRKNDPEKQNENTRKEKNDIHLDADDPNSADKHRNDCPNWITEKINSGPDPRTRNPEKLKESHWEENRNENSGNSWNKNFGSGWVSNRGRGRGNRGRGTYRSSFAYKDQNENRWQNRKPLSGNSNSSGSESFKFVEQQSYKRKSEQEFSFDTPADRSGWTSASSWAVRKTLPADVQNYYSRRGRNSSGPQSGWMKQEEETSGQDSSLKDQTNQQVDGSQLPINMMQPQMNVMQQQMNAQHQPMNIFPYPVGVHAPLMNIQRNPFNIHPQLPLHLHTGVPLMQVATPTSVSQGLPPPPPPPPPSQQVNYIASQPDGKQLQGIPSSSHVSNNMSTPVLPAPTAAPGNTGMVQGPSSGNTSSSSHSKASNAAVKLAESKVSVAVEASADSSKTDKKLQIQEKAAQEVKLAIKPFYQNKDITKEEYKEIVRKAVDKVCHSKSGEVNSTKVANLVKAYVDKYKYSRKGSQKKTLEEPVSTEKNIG
# UniProt Q5VZM2, sequence (Q5VZM2 whole entry, looked up): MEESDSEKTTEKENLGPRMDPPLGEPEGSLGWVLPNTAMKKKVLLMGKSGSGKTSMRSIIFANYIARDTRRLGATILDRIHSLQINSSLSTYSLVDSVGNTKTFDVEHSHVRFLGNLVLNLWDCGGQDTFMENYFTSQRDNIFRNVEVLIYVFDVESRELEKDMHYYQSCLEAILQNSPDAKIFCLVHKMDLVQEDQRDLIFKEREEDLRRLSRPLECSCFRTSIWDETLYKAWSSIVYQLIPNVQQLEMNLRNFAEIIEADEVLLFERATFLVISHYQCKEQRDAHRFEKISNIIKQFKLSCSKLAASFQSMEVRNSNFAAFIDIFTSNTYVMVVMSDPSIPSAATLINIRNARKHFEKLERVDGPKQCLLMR
# UniProt P09234, sequence (P09234 whole entry, looked up): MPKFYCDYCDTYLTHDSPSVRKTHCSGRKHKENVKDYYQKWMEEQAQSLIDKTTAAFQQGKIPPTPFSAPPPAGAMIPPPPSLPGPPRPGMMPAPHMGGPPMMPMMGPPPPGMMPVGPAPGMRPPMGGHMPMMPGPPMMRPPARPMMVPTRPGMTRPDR
# UniProt P03973, sequence (P03973 whole entry): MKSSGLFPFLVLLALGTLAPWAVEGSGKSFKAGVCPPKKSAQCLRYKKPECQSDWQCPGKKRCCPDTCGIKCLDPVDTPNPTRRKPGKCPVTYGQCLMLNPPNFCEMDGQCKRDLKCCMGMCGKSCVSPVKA
# UniProt Q9UHD8, sequence (Q9UHD8 whole entry, looked up): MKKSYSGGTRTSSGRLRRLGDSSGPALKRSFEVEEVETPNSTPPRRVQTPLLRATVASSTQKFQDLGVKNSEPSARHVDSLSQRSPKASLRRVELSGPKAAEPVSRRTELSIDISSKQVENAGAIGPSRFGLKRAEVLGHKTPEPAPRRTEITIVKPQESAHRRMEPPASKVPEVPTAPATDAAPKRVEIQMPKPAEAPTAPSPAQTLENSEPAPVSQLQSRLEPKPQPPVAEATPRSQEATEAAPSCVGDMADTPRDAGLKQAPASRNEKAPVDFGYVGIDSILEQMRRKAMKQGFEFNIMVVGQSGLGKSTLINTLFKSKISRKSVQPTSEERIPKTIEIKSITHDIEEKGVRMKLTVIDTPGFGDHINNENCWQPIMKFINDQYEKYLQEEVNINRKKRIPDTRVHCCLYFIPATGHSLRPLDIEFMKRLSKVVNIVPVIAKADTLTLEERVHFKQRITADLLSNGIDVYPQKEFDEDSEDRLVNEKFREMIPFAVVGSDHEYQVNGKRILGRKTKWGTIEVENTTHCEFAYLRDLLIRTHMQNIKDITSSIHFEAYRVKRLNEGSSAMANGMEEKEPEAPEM
# UniProt O95391, sequence (O95391 whole entry, looked up): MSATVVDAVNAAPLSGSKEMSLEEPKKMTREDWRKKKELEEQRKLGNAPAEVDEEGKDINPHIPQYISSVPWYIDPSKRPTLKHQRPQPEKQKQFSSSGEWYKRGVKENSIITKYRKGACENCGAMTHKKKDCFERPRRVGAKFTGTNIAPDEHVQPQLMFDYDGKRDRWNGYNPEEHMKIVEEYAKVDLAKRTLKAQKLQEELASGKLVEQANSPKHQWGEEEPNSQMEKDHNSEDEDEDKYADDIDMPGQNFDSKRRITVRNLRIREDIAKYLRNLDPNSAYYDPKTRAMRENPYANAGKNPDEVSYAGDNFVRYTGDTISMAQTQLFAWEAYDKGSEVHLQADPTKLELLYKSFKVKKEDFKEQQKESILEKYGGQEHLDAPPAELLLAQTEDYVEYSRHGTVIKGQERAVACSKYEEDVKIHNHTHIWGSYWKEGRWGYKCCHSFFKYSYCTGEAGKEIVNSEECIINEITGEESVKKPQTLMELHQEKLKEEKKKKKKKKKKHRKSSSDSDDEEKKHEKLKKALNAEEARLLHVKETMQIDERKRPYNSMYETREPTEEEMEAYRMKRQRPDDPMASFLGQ
# UniProt Q7Z7L1, sequence (Q7Z7L1 whole entry, looked up): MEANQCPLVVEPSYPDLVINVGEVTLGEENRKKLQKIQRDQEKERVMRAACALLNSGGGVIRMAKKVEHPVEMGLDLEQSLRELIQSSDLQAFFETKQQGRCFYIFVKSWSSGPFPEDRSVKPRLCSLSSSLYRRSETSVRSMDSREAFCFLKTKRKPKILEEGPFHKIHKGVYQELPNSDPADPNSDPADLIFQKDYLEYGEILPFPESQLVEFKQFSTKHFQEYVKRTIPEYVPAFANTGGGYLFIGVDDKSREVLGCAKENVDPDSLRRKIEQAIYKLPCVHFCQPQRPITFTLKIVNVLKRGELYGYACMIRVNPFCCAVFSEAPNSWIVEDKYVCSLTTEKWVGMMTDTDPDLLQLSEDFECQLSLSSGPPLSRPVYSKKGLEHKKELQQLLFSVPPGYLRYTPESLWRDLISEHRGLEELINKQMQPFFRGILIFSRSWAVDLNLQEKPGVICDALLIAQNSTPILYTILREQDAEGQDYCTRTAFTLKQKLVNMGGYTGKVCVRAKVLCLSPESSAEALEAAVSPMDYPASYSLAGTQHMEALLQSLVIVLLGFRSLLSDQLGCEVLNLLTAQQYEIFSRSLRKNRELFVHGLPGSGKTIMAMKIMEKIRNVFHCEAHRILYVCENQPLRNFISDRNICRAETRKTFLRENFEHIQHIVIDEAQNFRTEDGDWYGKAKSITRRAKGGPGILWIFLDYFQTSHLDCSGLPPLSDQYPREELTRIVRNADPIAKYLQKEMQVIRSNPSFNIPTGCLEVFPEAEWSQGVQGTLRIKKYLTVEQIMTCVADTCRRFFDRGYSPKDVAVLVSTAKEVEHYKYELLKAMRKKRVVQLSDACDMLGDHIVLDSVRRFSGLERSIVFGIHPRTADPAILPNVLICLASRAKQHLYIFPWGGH
# UniProt Q9H7B4, sequence (Q9H7B4 whole entry, looked up): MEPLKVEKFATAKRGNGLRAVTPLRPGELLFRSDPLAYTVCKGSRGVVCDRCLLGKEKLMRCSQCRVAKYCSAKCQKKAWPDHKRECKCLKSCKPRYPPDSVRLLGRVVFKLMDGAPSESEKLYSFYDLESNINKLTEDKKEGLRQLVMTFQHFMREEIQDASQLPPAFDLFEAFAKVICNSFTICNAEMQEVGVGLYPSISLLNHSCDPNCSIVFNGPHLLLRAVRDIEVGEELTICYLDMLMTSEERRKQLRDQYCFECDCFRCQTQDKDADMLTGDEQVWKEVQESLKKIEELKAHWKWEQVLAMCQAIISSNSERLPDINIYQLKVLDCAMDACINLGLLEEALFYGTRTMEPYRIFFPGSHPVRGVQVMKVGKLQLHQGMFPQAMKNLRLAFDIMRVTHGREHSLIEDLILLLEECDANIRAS
Target,probe-labelled cysteine peptide fold change (10 µM),probe-labelled cysteine peptide fold change (50 µM)
SLPI_P03973_51+57_YKKPECQSDWQCPGK (UniProt P03973),-0.301,-0.883
SAR1B_Q9Y6B6_102_NYLPAINGIVFLVDCADHER (UniProt Q9Y6B6),0.177,0.151
SIL1_Q9H173_408_VLQTLGVLLTTCR (UniProt Q9H173),0.0793,0.848
SLX4_Q8IY92_786_FGVSELVHLCEQVPIATDSEGKPWEEK (UniProt Q8IY92),0.00222,0.116
SKAP2_O75563_186_DCCFEISAPDK (UniProt O75563),0.239,0.128
SDF2_Q99470_137_NLHSHHFTSPLSGNQEVSAFGEEGEGDYLDDWTVLCNGPYWVR (UniProt Q99470),0.298,0.622
SLC25A10_Q9UBX3_69_TDGILALYSGLSASLCR (UniProt Q9UBX3),0.0966,0.615
SMYD3_Q9H7B4_263_DQYCFECDCFR (UniProt Q9H7B4),-0.0567,0.116
SAE1_Q9UBE0_303_YCFSEMAPVCAVVGGILAQEIVK (UniProt Q9UBE0),-0.0632,-0.0869
SNRPC_P09234_25_KTHCSGR (UniProt P09234),-0.332,-0.766
SNTB1_Q13884_515_DGEIQLDLHSCPK (UniProt Q13884),0.144,0.6
SLC4A7_Q9Y6M7_120_VQFILGTEDDDEEHIPHDLFTEMDELCYR (UniProt Q9Y6M7),0.222,-0.577
SCAF11_Q99590_752_QMNENSVTHCSENNMPSSDLADEK (UniProt Q99590),0.00365,-0.727
SP110_Q9HB58_327_DDSTCNSTVETR (UniProt Q9HB58),0.0292,-0.106
SMU1_Q2TAY7_219_SHVECAR (UniProt Q2TAY7),0.194,0.11
RTCB_Q9Y3I0_485_NVTDVVNTCHDAGISK (UniProt Q9Y3I0),-0.0281,-0.0777
RRAGB_Q5VZM2_185_IFCLVHK (UniProt Q5VZM2),0.162,0.183
SEC24C_P53992_493_RVDAYDRPELSLGSYEFLATVDYCK (UniProt P53992),-0.123,0.0859
SLU7_O95391_445_CCHSFFK (UniProt O95391),0.132,0.191

Target,probe-labelled cysteine peptide fold change (10 µM),probe-labelled cysteine peptide fold change (50 µM)
RSPRY1_Q96DX4_190_LTEILNLNGEVACQDSSHPAK (UniProt Q96DX4),-0.258,-0.129
SNTB1_Q13884_515_DGEIQLDLHSCPKPIVFIIHSFLSAK (UniProt Q13884),-0.207,0.302
SMARCC2_Q8TAQ2_80_CFLDFK (UniProt Q8TAQ2),-0.00468,0.128
SETDB1_Q15047_582_LFYLPHVCSYTCLSR (UniProt Q15047),-0.142,-0.048
RRP8_O43159_451_AQLSGLQLQPCLYK (UniProt O43159),0.0693,-0.167
SIPA1_Q96FS4_467_AHTPCTPHTTYR (UniProt Q96FS4),0.187,0.0943
SPECC1_Q5M775_633_EICDHQAEQLSR (UniProt Q5M775),-0.00943,-0.0553
RTN3_O95197-3_42_SCSSSCAVHDLIFWR (UniProt O95197),-0.124,-0.737
SEC23A_Q15436_88_LWACNFCYQR (UniProt Q15436),0.0643,0.249
SHCBP1_Q8NEM2_591_VDLEELIECATGK (UniProt Q8NEM2),0.088,-0.228
SETX_Q7Z333_1416_CMPSEPETIK (UniProt Q7Z333),-0.13,-0.585
SIAE_Q9HAT2_367_MPNTFMAVAMDLCDRDSPFGSIHPR (UniProt Q9HAT2),-0.176,-0.565
RRP12_Q5JTH9_102_SSGTFLSGLSDCTNVTFSK (UniProt Q5JTH9),0.0888,0.0733
SEPT9_Q9UHD8_531_WGTIEVENTTHCEFAYLR (UniProt Q9UHD8),0.0123,-0.0856
SNX14_Q9Y5W7_593_IPVFCIDVER (UniProt Q9Y5W7),0.3,0.776
RUVBL1_Q9Y265_94_VPFCPMVGSEVYSTEIK (UniProt Q9Y265),0.0537,-0.0791
SMCHD1_A6NHR9_474_RPIFECFWNGR (UniProt A6NHR9),-0.00857,0.0994
SON_P18583_1551_EMEHNTVCAAGTSPVGEIGEEK (UniProt P18583),0.0276,-0.264
SLFN11_Q7Z7L1_322_VNPFCCAVFSEAPNSWIVEDK (UniProt Q7Z7L1),0.661,0.447

# Reference: the supplement of paper PMC12067093, “Discovery and optimisation of a covalent ligand for TRIM25 and its application to targeted protein ubiquitination” (Chemical Science, 2025)
